Where two headings read alike, the source gives them in different places.

What all share (design): species or system human, MV4-11 + K-562 + COLO205 + SK-N-BE2 + OVCAR-8
In assay [1] the test system is DDR1. Conditions: read-out: apparent Kd, n = 1.
For assay [2], the system named is MAPK10. Conditions: read-out: apparent Kd, n = 1.
Assay [3] has as its system MAPK11. The conditions noted are these: read-out: apparent Kd, n = 1.
The subject of assay [4] is MAPK14. Conditions: read-out: apparent Kd, n = 1.
Assay [5] has as its system MAPK8. The conditions noted are these: read-out: apparent Kd, n = 1.
Assay [6] has as its system MAPK9. Conditions: read-out: apparent Kd, n = 1.
Assay [7] deals with MAPKAPK2. The conditions noted are these: read-out: apparent Kd; compound concentrations: 100 nM and 1000 nM (sheet 'Samples'), CATDS: 0.38284273517915801; n = 1.
The test system of assay [8] is NLK. Conditions: read-out: apparent Kd, compound concentrations: 100 nM and 1000 nM (sheet 'Samples'), n = 1.
For assay [9], the system named is PIP4K2C. The conditions noted are these: read-out: apparent Kd, n = 1.
Assay [10] relates to T1, DJA1.
T1 construct: gene DNAJA1
The conditions noted are these: read-out: apparent Kd, n = 1.

The test system of assay [11] is PRKD2. Conditions: read-out: apparent Kd; compound concentrations:100 nM and 1000 nM (sheet 'Samples'); n = 1.
Assay [12] concerns PRKD3. Conditions: read-out: apparent Kd; compound concentrations:100 nM and 1000 nM (sheet 'Samples'); n = 1.
Assay [13] relates to EGFR. The conditions noted are these: read-out: apparent Kd, compound concentrations: 100 nM and 1000 nM (sheet 'Samples'), n = 1.
In assay [14] the test system is PDXK. The conditions noted are these: read-out: apparent Kd; compound concentrations: 100 nM and 1000 nM (sheet 'Samples'), CATDS: 0.488762713371233; n = 1.
Assay [15] deals with TTN. The conditions noted are these: read-out: apparent Kd; compound concentrations: 100 nM and 1000 nM (sheet 'Samples'), CATDS: 0.640536562241112; n = 1.
Assay [16] deals with EPHB6. The conditions noted are these: read-out: apparent Kd; compound concentrations: 100 nM and 1000 nM (sheet 'Samples'), CATDS: 0.25930053020636601; n = 1.
Assay [17] concerns ERBB3. The conditions noted are these: read-out: apparent Kd; compound concentrations: 100 nM and 1000 nM (sheet 'Samples'), CATDS: 0.19609805104920999; n = 1.
The subject of assay [18] is MAP4K5. Conditions: read-out: apparent Kd; compound concentrations: 100 nM and 1000 nM (sheet 'Samples'), CATDS: 0.26674698552626502; n = 1.
Assay [19] relates to EPHA1. The conditions noted are these: read-out: apparent Kd; compound concentrations: 100 nM and 1000 nM (sheet 'Samples'), CATDS: 0.132169396234084; n = 1.
In assay [20] the test system is EPHA2. Conditions: read-out: apparent Kd; compound concentrations: 100 nM and 1000 nM (sheet 'Samples'), CATDS: 7.9638266315165504E-2; n = 1.
Assay [21] relates to EPHA4. Conditions: read-out: apparent Kd; compound concentrations: 100 nM and 1000 nM (sheet 'Samples'), CATDS: 5.73813509995778E-2; n = 1.
The subject of assay [22] is EPHA5. Conditions: read-out: apparent Kd; compound concentrations: 100 nM and 1000 nM (sheet 'Samples'), CATDS: 6.5260226509332095E-2; n = 1.
The test system of assay [23] is EPHB2. The conditions noted are these: read-out: apparent Kd; compound concentrations: 100 nM and 1000 nM (sheet 'Samples'), CATDS: 6.01599429552135E-2; n = 1.
The test system of assay [24] is EPHB4. Conditions: read-out: apparent Kd; compound concentrations: 100 nM and 1000 nM (sheet 'Samples'), CATDS: 8.2169743824678607E-2; n = 1.
Assay [25] relates to GAK. The conditions noted are these: read-out: apparent Kd; compound concentrations: 100 nM and 1000 nM (sheet 'Samples'), CATDS: 7.0423696237644606E-2; n = 1.
Assay [26] concerns HSP90B1. Conditions: read-out: apparent Kd; compound concentrations: 100 nM and 1000 nM (sheet 'Samples'), CATDS: 5.9403199864953501E-2; n = 1.
For assay [27], the system named is MAP4K4. The conditions noted are these: read-out: apparent Kd; compound concentrations: 100 nM and 1000 nM (sheet 'Samples'), CATDS: 6.0397447549850998E-2; n = 1.
Assay [28] deals with RIPK2. Conditions: read-out: apparent Kd; compound concentrations: 100 nM and 1000 nM (sheet 'Samples'), CATDS: 0.101348300005731; n = 1.
Assay [29] concerns RIPK3. The conditions noted are these: read-out: apparent Kd; compound concentrations: 100 nM and 1000 nM (sheet 'Samples'), CATDS: 0.17935532425018; n = 1.
In assay [30] the test system is TGFBR2. Conditions: read-out: apparent Kd; compound concentrations: 100 nM and 1000 nM (sheet 'Samples'), CATDS: 9.6643303505933295E-2; n = 1.
For assay [31], the system named is TNIK. Conditions: read-out: apparent Kd; compound concentrations: 100 nM and 1000 nM (sheet 'Samples'), CATDS: 7.16657274929937E-2; n = 1.
The test system of assay [32] is FECH. Conditions: read-out: apparent Kd, compound concentrations: 100 nM and 1000 nM (sheet 'Samples'), n = 1.
In assay [33] the test system is PLK1. The conditions noted are these: read-out: apparent Kd, compound concentrations: 100 nM and 1000 nM (sheet 'Samples'), n = 1.
The test system of assay [34] is EIF5B. The conditions noted are these: read-out: apparent Kd; compound concentrations: 100 nM and 1000 nM (sheet 'Samples'), CATDS: 0.290212668862731; n = 1.
[35] abbreviates: compound concentrations:100 nM and 1000 nM (sheet 'Samples').

For the molecule `CS(=O)(=O)N1CCC(n2c(=O)c(Oc3ccc(F)cc3F)cc3cnc(NC4CCOCC4)nc32)CC1` [RO5045977-000], the potency estimated from few doses was 1480 nM in assay [1] (compound concentrations: 100 nM and 1000 nM (sheet 'Samples'), CATDS: 6.1893327663863601E-2); 47.7 nM in assay [2] (compound concentrations: 100 nM and 1000 nM (sheet 'Samples'), CATDS: 0.12322586321359499); 131 nM in assay [3] (compound concentrations: 100 nM and 1000 nM (sheet 'Samples'), CATDS: 9.0776517139408097E-2); 1.11 nM in assay [4] (compound concentrations: 100 nM and 1000 nM (sheet 'Samples'), CATDS: 0.53727809259194403); 145 nM in assay [5] (compound concentrations: 100 nM and 1000 nM (sheet 'Samples'), CATDS: 8.8413103607242097E-2); 48.9 nM in [6] (compound concentrations: 100 nM and 1000 nM (sheet 'Samples'), CATDS: 0.12213676583314199). The potency estimated from few doses in assay [7] is 2.09 nM; in assay [8] (CATDS: 7.8409581021953403E-2), 247 nM; in assay [9] (compound concentrations: 100 nM and 1000 nM (sheet 'Samples'), CATDS: 0.11127151307282), 65.2 nM.
Take `Cc1cccc(-c2nc(Nc3ccc4ncsc4c3)c3ccccc3n2)n1` [GW867588X]: the potency estimated from few doses was 134 nM in assay [10] (setting [35]), 37.5 nM in assay [11] and 74.8 nM in assay [12].
As for `O=C(O[C@H]1CN[C@H](C#Cc2cc3ncnc(Nc4ccc(OCc5cccc(F)c5)c(Cl)c4)c3s2)C1)N1CCOCC1` [GW869810X], in assay [13] (CATDS: 1), the potency estimated from few doses is 72.2 nM.
Consider `O=c1c(Oc2ccc(F)cc2F)cc2cnc(NC3CCOCC3)nc2n1CCCO` [RO4442245-000], for which the potency estimated from few doses in assay [1] (setting [35]) is 1080 nM; in assay [2] (setting [35]), 42.5 nM; in [3] (setting [35]), 13.4 nM; in [4] (setting [35]), 0.149 nM; in assay [5] (setting [35]) it was 54.7 nM; in assay [6] (setting [35]) it was 15.9 nM. The potency estimated from few doses in assay [9] (setting [35]) was 611 nM.
As for `CCCc1ccc(S(=O)(=O)NC2CCN(c3ccnc(Nc4ccc(F)cc4)n3)C2)cc1` (stereo not shown) [GSK1379715A], the potency estimated from few doses in assay [10] (compound concentrations: 100 nM and 1000 nM (sheet 'Samples'), CATDS: 0.51176616573637201) is 1220 nM; in [14], 1340 nM.
As to `c1ccc(COc2ccc(Nc3ncnc4ccc(-c5ccco5)cc34)cc2)cc1` [GW284372X], the potency estimated from few doses in [13] (CATDS: 0.410036232309059) was 781 nM; in assay [15], 304 nM.
Consider `Nc1ncc(-c2ccncc2)c2scc(-c3ccc4c(c3)CCN4C(=O)Cc3ccccc3)c12` [GSK2592465A], for which the potency estimated from few doses in assay [16] is 885 nM; in [17], 1700 nM; in [18] it was 837 nM; in assay [8] (CATDS: 0.30347996318959403), 660 nM.
On to `Nc1ncc(-c2cccc(S(N)(=O)=O)c2)c2scc(-c3ccc(F)c(Cl)c3)c12` [GW856804X], for which the potency estimated from few doses in assay [19] was 306 nM; in assay [20], 758 nM; in assay [21], 1770 nM; in assay [22], 1210 nM; in [23] it was 1530 nM; in [24] it was 710 nM. In addition, the potency estimated from few doses was 1000 nM in assay [25]; 1590 nM in assay [26]; 1510 nM in assay [27]; 475 nM in assay [28]; 196 nM in [29]; 518 nM in assay [30]. Moreover, the potency estimated from few doses in assay [31] was 961 nM.
Turning to `NC(=O)c1sc(-n2cnc3ccccc32)cc1OCc1ccccc1F` [GSK1024306A], the potency estimated from few doses in assay [32] (CATDS: 0.40591450620250102) was 2130 nM; in assay [33] (CATDS: 0.65086071220868402), 781 nM.
As for `COc1ccc(COc2cc(-n3cnc4ccccc43)sc2C(N)=O)cc1` [GSK1024304A], the values for the potency estimated from few doses in [34], in [32] (CATDS: 0.34999062122036301) and in [33] (CATDS: 0.37077800289250101) were 1710 nM, 1150 nM and 1030 nM, respectively.

The values above are taken from paper PMC11062922 (Nature Chemical Biology, 2023).
